Laboratory results reported in PubChem BioAssay (NCATS).
Records with an inconclusive call do not appear. Active and inactive are the calls of the source. Calls come from the whole dose curve; as a rule, active = well fitted curve in the direction sought with a large enough effect; inconclusive = small, poorly fitted or top-dose-only effect, or another doubt; inactive = no such curve, though single readings can be large; an effect the other way counts as inactive or inconclusive.

Experiments:
[1] = Cell Viability - LYMP1-003 - Assay at 40 hr (AID 964); settings: LYMP1-003 lymphoblastoid viability; series mostly up to 92.2 µM; note: nearly all actives have a fitted effect of over 60% in size
Summary of the method: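 LYMP1-003 human lymphoblastoid cells, 2500/well, preincubated 5 h at 37 C, then treated with compound for 40 h at 37 C. Intracellular ATP read by CellTiter-Glo luminescence after 30 min at room temperature; AC50 from Hill-equation fits.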

[2] = Cell Viability - LYMP2-003 (AID 965); settings: LYMP2-003 lymphoblastoid cell viability; series mostly up to 92.2 µM;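 note: cells exposed to compounds for 24 h before reading; nearly all actives have a fitted effect of over 50% in size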
Summary of the method: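 Acute cytotoxicity is scored as a concentration-dependent drop in intracellular ATP, measured by luciferase luminescence in human lymphoblastoid cells treated for 24 hours at 37 C. AC50 values derive from Hill-equation modelling.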

[3] = Cell Viability - LYMP2-004 (AID 966); settings: LYMP2-004 lymphoblastoid cell viability, qHTS; series mostly up to 92.2 µM; note: nearly all actives have a fitted effect of over 65% in size
Summary of the method: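 Lymphoblastoid LYMP2-004 cells, 2500 per well, were preincubated for 5 hr and then treated with compound for 24 h at 37 C in complete medium. Viability was read as cellular ATP by CellTiter-Glo luminescence, and AC50 values were taken from Hill fits to concentration-response data.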

[4] = Cell Viability - LYMP2-005 (AID 967); settings: LYMP2-005 lymphoblastoid cell viability; series mostly up to 92.2 µM
Summary of the method: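 qHTS viability screen in LYMP2-005 cells: 24 h at 37 C with compound, ATP luminescence via CellTiter-Glo, AC50 from Hill curves.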

[5] = Cell Viability - LYMP2-009 (AID 968); settings: LYMP2-009 lymphoblastoid cell viability; series mostly up to 92.2 µM; note: nearly all actives have a fitted effect of over 55% in size
[6] = Cell Viability - LYMP2-011 (AID 969); settings: LYMP2-011 lymphoblastoid cells viability; series mostly up to 92.2 µM; note: nearly all actives have a fitted effect of over 60% in size
Summary of the method: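 2500 cells/well in complete medium, compound-treated 24 h at 37 C. Viability read as intracellular ATP by CellTiter-Glo luminescence after 30 min at room temperature. AC50 from Hill fits of qHTS concentration-response data.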

[7] = Cell Viability - LYMP2-013 (AID 970); settings: LYMP2-013 lymphoblastoid cells viability; series mostly up to 92.2 µM; note: nearly all actives have a fitted effect of over 55% in size
Summary of the method: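 Human lymphoblastoid LYMP2-013 cells, 2500/well, treated 24 h at 37 C in complete medium; viability as intracellular ATP by CellTiter-Glo luminescence after 30 min. AC50 from Hill fits of qHTS concentration-response.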

[8] = Cell Viability - LYMP2-015 (AID 971); settings: LYMP2-015 lymphoblastoid cell viability; series mostly up to 92.2 µM; note: nearly all actives have a fitted effect of over 55% in size
Summary of the method: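 LYMP2-015 human lymphoblastoid cells (2500/well) in complete medium, compound-treated 24 h at 37 C; viability read as cellular ATP by CellTiter-Glo luminescence after 30 min at room temperature. AC50 from Hill-equation fits of qHTS concentration-response data.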

[9] = Cell Viability - LYMP2-017 (AID 972); settings: LYMP2-017 lymphoblastoid cell viability; series mostly up to 92.2 µM; note: nearly all actives have a fitted effect of over 55% in size
Summary of the method: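 LYMP2-017 human lymphoblastoid cells (2500/well) settled 5 hr at 37 C, then exposed to compound 24 hr at 37 C in complete medium. Viability taken as intracellular ATP by CellTiter-Glo luminescence after 30 min at RT; AC50 from Hill fits.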

[10] = Cell Viability - LYMP2-019 (AID 973); settings: LYMP2-019 lymphoblastoid cell line viability; series mostly up to 92.2 µM; note: nearly all actives have a fitted effect of over 55% in size
Summary of the method: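 Human lymphoblastoid LYMP2-019 cells (2500/well) preincubated 5 h at 37 C, then treated 24 h at 37 C in complete medium. Viability by CellTiter-Glo ATP luminescence after 30 min at room temperature; AC50 from Hill fits.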

[11] = Cell Viability - LYMP2-021 (AID 974); settings: LYMP2-021 lymphoblastoid cells viability; series mostly up to 92.2 µM
Summary of the method: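 Human lymphoblastoid LYMP2-021 cells, 2500/well in complete medium, treated 24 hours at 37 C. Intracellular ATP by CellTiter-Glo luminescence (30 min, RT); AC50 from Hill fits of concentration-response.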

[12] = Cell Viability - LYMP2-023 (AID 975); settings: LYMP2-023 lymphoblastoid cell viability; series mostly up to 92.2 µM
Summary of the method: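 LYMP2-023 human lymphoblastoid cells, 2500/well, preincubated 5 hr at 37 C, then compound-treated 24 hr at 37 C in complete medium. CellTiter-Glo luminescence (ATP) after 30 min at room temperature; AC50 from Hill-equation fits; tetraoctylammonium bromide positive control.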

[13] = Cell Viability - LYMP2-025 (AID 976); settings: LYMP2-025 lymphoblastoid cell viability; series mostly up to 92.2 µM
Summary of the method: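 Human lymphoblastoid LYMP2-025 cells, 2500/well, exposed 24 h at 37 C in complete medium in 1536-well qHTS. Viability as cellular ATP by CellTiter-Glo luminescence; AC50 from Hill fits of concentration-response data.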

[14] = Cell Viability - LYMP2-002 (AID 977); settings: LYMP2-002 lymphoblastoid cell viability, qHTS; series mostly up to 92.2 µM;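 note: compound exposure lasted 24 h at 37 °C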
Summary of the method: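 Cytotoxicity is scored as concentration-dependent loss of cellular ATP in a human lymphoblastoid line after 24 hr compound treatment at 37 C. AC50 is obtained by modelling concentration-response data with the Hill equation.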

[15] = Cell Viability - LYMP2-006 (AID 978); settings: LYMP2-006 lymphoblastoid cell viability, qHTS; series mostly up to 92.2 µM; note: nearly all actives have a fitted effect of over 60% in size
Summary of the method: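 Concentration-dependent loss of intracellular ATP in a human lymphoblastoid line after 24 hr treatment at 37 C was measured by CellTiter-Glo luminescence, with AC50 values obtained from standard Hill-equation modelling.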

[16] = Cell Viability - LYMP2-007 (AID 979); settings: LYMP2-007 lymphoblastoid cell viability; series mostly up to 92.2 µM;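 note: cells exposed to compound for 24 h before reading; nearly all actives have a fitted effect of over 60% in size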
Summary of the method: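 Human lymphoblastoid LYMP2-007 cells (2500/well) preincubated 5 h at 37 C, then treated 24 h at 37 C in complete medium. Viability by CellTiter-Glo ATP luminescence after 30 min at room temperature; AC50 from Hill fits.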

[17] = Cell Viability - LYMP2-008 (AID 980); settings: LYMP2-008 lymphoblastoid cell viability, qHTS; series mostly up to 92.2 µM; note: nearly all actives have a fitted effect of over 60% in size
Summary of the method: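 LYMP2-008 lymphoblastoid cells (2500/well) plated 5 h, then treated 24 h at 37 C in complete medium. Viability read as intracellular ATP by CellTiter-Glo luminescence after 30 min at room temperature; AC50 from Hill fits.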

[18] = Cell Viability - LYMP2-010 (AID 981); settings: LYMP2-010 lymphoblastoid cell viability, qHTS; series mostly up to 92.2 µM; note: nearly all actives have a fitted effect of over 55% in size
Summary of the method: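 Human lymphoblastoid LYMP2-010 cells (2500/well) treated 24 h at 37 C in complete medium; viability read as intracellular ATP by CellTiter-Glo luminescence. AC50 from Hill fits of concentration-response data; tetraoctylammonium bromide positive control.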

[19] = Cell Viability - LYMP2-012 (AID 982); settings: LYMP2-012 lymphoblastoid cell viability qHTS; series mostly up to 92.2 µM
[20] = Cell Viability - LYMP2-014 (AID 983); settings: LYMP2-014 lymphoblastoid cells, viability qHTS; series mostly up to 92.2 µM; note: nearly all actives have a fitted effect of over 50% in size
Summary of the method: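 LYMP2-014 human lymphoblastoid cells, 2500/well, treated 24 h at 37 C in complete medium; viability by CellTiter-Glo ATP luminescence after 30 min at room temperature. AC50 from Hill fits of qHTS concentration-response; tetraoctylammonium bromide positive control.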

Measured: outcome

CN(C)CCOC(c1ccccc1)c1ccccc1 (tested in a mixture with another compound)
inactive: all assays above
